Compound activity deposited in PubChem BioAssay by The Scripps Research Institute Molecular Screening Center.
DAX1 inh-1: DAX1 (NR0B1) inhibitors on StAR promoter, primary screen, cell-based, luminescence, SF-1 (NR5A1), full-length DAX-1 | inhibition, % at 6.8 µM | hit rate 1.1% among 370,000 | HEK293T StAR-luciferase reporter, SF-1/DAX-1 repression relief | AID 652010, 2013;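 active means inhibition above the mean over all tested compounds plus 3 SD, cut at about 3.6% in these data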;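 further: 0% = DAX-1 cells with DMSO and 100% = cells lacking DAX-1 with DMSO; higher inhibition means more luminescence from relief of DAX-1 repression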
hcDAF12 agonist: H. contortus DAF-12 nuclear receptor activators, primary screen, cell-based, luminescence, HEK293, lit1-tk-luc reporter. HEK293 hcDAF-12 lit1-tk-luc reporter; 0% DMSO, 100% Δ7-dafachronic acid. activation, % at 6.8 µM. hit rate 1.4% among 370,000;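 active means activation above the mean of all tested compounds plus 3 SD, cut at about 5.5% in these data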;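 further: 100% = response to 3 µM Δ7-dafachronic acid high control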
DAX1 inh-2: DAX1 (NR0B1) inhibitors, primary screen, cell-based, HEK293, Gal4-DAX1, luciferase luminescence; Nuclear receptor subfamily 0 group B member 1 (Homo sapiens), P51843; HEK293 Gal4-DAX1 luciferase reporter; inhibition, % at 6.75 µM; hit rate 0.99% among 340,000; AID 504766, 2011;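 active means inhibition above the mean over all tested compounds plus 3 SD, cut at about 4.2% in these data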;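 further: 0% = DAX1-transfected cells with DMSO and 100% = empty-vector control cells with DMSO; inhibition shows as a rise in luminescence from relieved DAX1 repression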
ssDAF-12 act: S. stercoralis DAF-12 nuclear receptor activators, primary screen, cell-based, luminescence, HEK293, GRIP1 co-expression, lit1-tk-luc; Nuclear hormone receptor DAF-12 (Strongyloides stercoralis); HEK293 ssDAF-12/GRIP1 lit1-tk-luc reporter; % of 3 µM dafachronic acid response; activation, % at 6.8 µM; hit rate 1% among 370,000; AID 652126, 2013;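 active means activation above the mean over all tested compounds plus 3 SD, cut at about 0.9% in these data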;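 further: 0% = DMSO-only wells and 100% = 3 µM delta7-dafachronic acid wells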
AHR activator: AHR activators, primary screen, cell-based, luminescence, luciferase reporter, human; AHR-responsive luciferase reporter cells; AID 2796, 2010; activation, % at 5 µM; hit rate 2.5% among 320,000; Aryl hydrocarbon receptor (Homo sapiens), P35869; in the data active means activation above about 47%;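 further: 0% = vehicle wells and 100% = reference agonist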
Target sequence (P35869 whole entry, looked up): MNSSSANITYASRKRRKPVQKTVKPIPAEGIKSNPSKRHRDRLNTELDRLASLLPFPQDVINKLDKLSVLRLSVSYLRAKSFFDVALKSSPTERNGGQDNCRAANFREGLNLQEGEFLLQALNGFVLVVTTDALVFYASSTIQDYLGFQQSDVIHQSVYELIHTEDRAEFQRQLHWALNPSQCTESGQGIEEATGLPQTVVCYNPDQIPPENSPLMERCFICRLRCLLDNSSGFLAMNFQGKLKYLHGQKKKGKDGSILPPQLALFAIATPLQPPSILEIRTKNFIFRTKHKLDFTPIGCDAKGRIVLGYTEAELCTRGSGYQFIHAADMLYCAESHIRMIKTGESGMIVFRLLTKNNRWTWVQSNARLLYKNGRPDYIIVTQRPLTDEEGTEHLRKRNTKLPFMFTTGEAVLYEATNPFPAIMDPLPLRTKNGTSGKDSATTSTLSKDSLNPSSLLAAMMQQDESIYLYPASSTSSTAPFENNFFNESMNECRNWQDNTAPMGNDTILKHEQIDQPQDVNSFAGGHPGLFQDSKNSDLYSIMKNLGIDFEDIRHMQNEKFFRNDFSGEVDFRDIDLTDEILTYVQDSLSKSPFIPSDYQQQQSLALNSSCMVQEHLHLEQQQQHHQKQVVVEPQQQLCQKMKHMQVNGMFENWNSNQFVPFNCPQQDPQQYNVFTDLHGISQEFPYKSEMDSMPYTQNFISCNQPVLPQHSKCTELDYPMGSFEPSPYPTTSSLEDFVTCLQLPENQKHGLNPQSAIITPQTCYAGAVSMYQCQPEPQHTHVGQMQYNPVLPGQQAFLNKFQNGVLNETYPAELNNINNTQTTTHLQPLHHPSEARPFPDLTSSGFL
hgDAF-12 ag: H. glycines DAF-12 receptor agonists, primary screen, cell-based, luminescence, HEK293, GAL4 fusion, UAS-luciferase | Nuclear hormone receptor DAF-12 (Heterodera glycines), GAL4 fusion | HEK293 GAL4-hgDAF12 UAS-luciferase reporter, agonist luminescence; normalized to butyrate control | activation, % at 6.8 µM | hit rate 1.8% among 370,000 | AID 687014, 2013;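 active means activation above a cutoff set at the mean of all screened compounds plus 3 SD, cut at about 10% in these data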;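 further: 0% = DMSO wells and 100% = sodium butyrate wells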
* marks the source's active call; other numbers are inactive results; . = not tested or not shown. The list is not random: actives were taken first. Their share in the collection is about 5.7%.

SMILES	DAX1 inh-1	hcDAF12 agonist	DAX1 inh-2	ssDAF-12 act	AHR activator	hgDAF-12 ag
O=C(C1CC1)N1CCC(C(O)(c2ccccc2)c2ccccc2)CC1	0	-1	5.1*	-1	-3	0
Cc1cc(NC(=S)NC(=O)/C=C/c2ccc(S(=O)(=O)N3CCOCC3)cc2)ccc1Br	0	1	1	3.9*	5	-2
COc1ccccc1C(=O)N/N=C/c1ccc(Cl)s1	1	1	0	-1	49*	2
Cn1c(SCc2cccc(Br)c2)nc2ccccc2c1=O	-1	1	0	-1	4	-1
O=C(Nc1cccc2nsnc12)c1cccs1	0	1	3	-1	5	10
Cn1cnc2c(N/N=C/c3cccs3)ncnc21	0	2	.	0	10	8
CC(C)[C@H](NC(=O)Cc1ccccc1)C(=O)OCc1cc(=O)n2c(n1)sc1ccccc12	0	3	0	1.1*	3	4
O=C(Nc1ccc(O)c(-c2nc3ccccc3s2)c1)c1cccs1	0	-1	0	-1	74*	0
Cc1cc(N/N=C/c2ccc(O)cc2O)c2ccccc2n1	1	0	-1	-2	-1	-1
N#Cc1nc(Cc2ccccc2)oc1N1CCC(Cc2ccccc2)CC1	0	0	-1	-1	4	1
Cc1ccsc1C(=O)NNC(=S)NC1CCCCC1	4.1*	0	1	0	-4	4
CCCc1nc([N+](=O)[O-])c(S(=O)(=O)c2ccccc2)n1CC(C)C	0	1	-1	-1	-4	10*
Cc1cccc(C(=O)O/N=C(\N)c2ccc(Br)cc2)c1	1	6.1*	1	-1	42	8
CCCCCC(=O)N/N=C(\C)c1ccccn1	0	-2	0	-1	2	4
C/C(=N\NC(=O)c1c(Cl)cnn1C)c1cccnc1	4.3*	1	2	-1	.	6
CCCn1c2ccccc2c2nc3ccccc3nc21	0	-2	1	-2	79*	1
CC(C)C(OC(=O)c1nsc(Cl)c1Cl)C(=O)NCc1ccccc1 (centres undefined)	0	-1	2	-1	0	3
O=C(Nc1cc2c(cc1Br)OCCCO2)c1ccccc1	2	4	3	1	-1	11*
CN(C)c1cccc(O)c1	2	0	0	0	4	3
O=C(Cn1nc(C(=O)O)c2ccccc2c1=O)Nc1ccc(Br)cc1	0	1	-1	1.1*	23	-3
COc1cccc(OC)c1C(=O)Nc1nc2cc3c(cc2s1)OCO3	1	1	-1	-1	54*	0
CN(CCCC1CCCC1)C(=O)CCc1nnc(-c2ccccc2)o1	1	3	5.4*	0	11	12*
Cc1cccc(C(=O)NNC(=O)c2ccco2)c1	0	0	1	0	5	1
COc1ccc(-c2cc3ccccc3[nH]2)cc1	2	5.6*	3	0	21	9
O=c1cc(CN2CCN(S(=O)(=O)c3ccc4ccccc4c3)CC2)nc2sccn12	0	-2	1	-2	0	-1
SMILES	DAX1 inh-1	hcDAF12 agonist	DAX1 inh-2	ssDAF-12 act	AHR activator	hgDAF-12 ag
O=c1[nH]c(-c2ccncc2)nc2ccccc12	0	1	-1	0	14	3
Cc1cc(C2C(=O)NC(=O)C2=O)c(C)cc1Br (centres undefined)	0	-1	2	-1	.	-3
N=C1SC(CC(=O)Nc2ccccc2[N+](=O)[O-])C(=O)N1c1ccccc1 (centres undefined)	0	0	-1	1.6*	-3	-2
Cn1c(N)c(C(=O)N/N=C/c2ccccc2)sc1=S	-1	2	-1	-2	101*	2
COC(=O)c1nnn(-c2cc(Cl)cc(Cl)c2)c1C(=O)OC	0	-1	1	-2	0	-1
COc1cc2sc(NC(=O)c3ccco3)nc2cc1Cl	2	5	6.7*	0	49*	12*
CCCn1c(N)c(C(=O)COC(=O)CCS(=O)(=O)c2ccc(C)cc2)c(=O)[nH]c1=O	0	0	0	-1	-1	2
CCCCn1c(O)c(/C=C2\C=Nc3ccccc32)c(=O)[nH]c1=O	0	6.0*	1	0	15	4
Cn1ccnc1SCC(=O)c1c(N)n(C)c(=O)n(C)c1=O	0	-1	-1	-1	15	-2
COc1ccc(-c2cnc3c(c2)CCC3(C#N)C#N)cc1	0	-1	7.3*	-1	1	-4
C[C@H](CO)N1C[C@H](C)[C@@H](CN(C)S(C)(=O)=O)Oc2c(NC(=O)Nc3ccc(C(F)(F)F)cc3)cccc2C1=O	0	-1	0	-1	-3	3
CCOC(=O)/C(N)=C/c1ncc(C(F)(F)F)cc1Cl	0	0	2	-1	8	-2
COC(=O)c1c(NC(=O)Nc2ccc(Cl)cc2)sc(C)c1C	-1	3	0	0	39	1
CC(OC(=O)CSc1ccc([N+](=O)[O-])cc1)C(=O)NCc1ccccc1 (centres undefined)	.	.	0	.	1	.
COc1ccc(C2=NCN(c3ccc(C)cc3)C(=S)N2)cc1	0	1	0	-1	4	8
CC(=O)N(C)c1ccc(N=NC2C(=O)N(C(N)=S)N=C2C)cc1 (centres undefined)	3	4	5.3*	0	1	12*
CCC(C)Nc1nc(N)c([N+](=O)[O-])c(Nc2ccccc2OC)n1 (centres undefined)	0	-3	-2	-2	69*	-2
Cc1ccc(OCc2nc(C#N)c(NCc3ccco3)o2)cc1	0	-1	0	-1	8	1
COc1cc(/C=N/N2CCCCC2)cc([N+](=O)[O-])c1O	0	2	1	-1	0	1
CC(C(=O)NCC1CCCO1)c1ccc([N+](=O)[O-])cc1 (centres undefined)	0	0	5.0*	-2	2	-3
